{
  "source": "PubChem BioAssay (EPA / NIEHS)",
  "note": "Inconclusive results are not listed. The source made the active and inactive calls. The calls were made as follows: active = hit-call score of the fitted dose curve at least 0.9, where 1 is the maximum; inconclusive = response in the unintended direction; inactive = score below 0.9.",
  "data": [
    {"read-out": "HMG-CoA synthase (HMGCS2), HMGCS2 (gene 3158)", "experiment": "CLD_HMGCS2_6hr: CellzDirect (CLD) Gene Expression Assay for HMG-CoA synthase (HMGCS2) at 6 hours (AID 2283682);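 also: actives raise HMGCS2 transcript above the 0.2% DMSO vehicle baseline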", "protocol": "CLD_6hr is a cell-based, multiplexed-readout assay that uses hepatocyte, a human liver primary cell, with measurements taken at 6 hours after chemical dosing in a 96-well plate.CLD_HMGCS2_6hr is one of 16 assay component(s) measured or calculated from the CLD_6hr assay. It is designed to make measurements of mRNA induction, a form of inducible reporter, as detected with chemiluminescence signals by Quantitative Nuclease Protection Assay (qNPA) technology.Data from the assay component CLD_HMGCS2_6hr was analyzed at the endpoint, CLD_HMGCS2_6hr, in the positive analysis fitting direction relative to DMSO as the negative control and baseline of activity. Using a type of inducible reporter, gain-of-signal activity can be used to understand changes in the reporter gene as they relate to the gene HMGCS2. Furthermore, this assay endpoint can be referred to as a primary readout. To generalize the intended target to other relatable targets, this assay endpoint is annotated to the lyase intended target family, where subfamily is HMG-CoA synthase.\nHuman hepatocyte cultures were treated daily for two consecutive days with fresh dosing solutions containing appropriate concentrations of the 320 ToxCast chemicals (chemical identities were blinded to CellzDirect and other ToxCast collaborators), vehicle control (0.2% DMSO), and positive control inducers as summarized in Table 1. Due to the large number of treatment groups and chemicals examined, the ToxCast chemicals were divided into two groups (spanning two independent cultures of hepatocytes from separate donor preparations (Hu778: ToxCast plates 1 and 2; Hu776: ToxCast plates 3 and 4). Each preparation of human hepatocyte cultures was treated with respective vehicle control, medium only control, set of six positive controls/reference chemicals for the five hepatic receptor pathways, and a subset of eight of the ToxCast chemicals (indoxacarb, pyrithiobac-sodium, norflurazon, cyhalofop-butyl, methomyl, thiram, acetochlor, and propiconazole). These replicate data, coupled with internal replicates designed within the blinded ToxCast chemical library, provided additional data to evaluate interindividual differences between hepatocyte preparations and their potential impact on chemical profiles.Cell morphology and integrity were evaluated using phase-contrast microscopy as an indicator of hepatocyte cell health (Tyson & Green, 1987). Cultures for each treatment group (i.e., media, vehicle [0.2% DMSO], positive control inducers [multiple concentrations], and the ToxCast chemicals [multiple concentrations]) were observed and cell morphology was assessed relative to vehicle control cultures at each harvest time point (0, 6, 24, or 48 h). […] Images were evaluated at the conclusion of the study to assess changes in cell integrity and account for the effects of chemical exposure on uncharacteristic changes in concentration-dependent gene expression profiles. The results from these determinations of apparent cytotoxicity were annotated (yes/no) alongside the corresponding qNPA data for reference.At the conclusion of each treatment period, hepatocyte cultures (96-well) were washed with 1 volume of HBSS, lysed by addition of 25 ul ArrayPlate lysis buffer (HTG, Tucson, AZ), and 70 ul/well of Denaturation Oil, denatured by incubation at 95C for 10 min, and frozen at approximately -70C until analysis by nuclease protection assay (qNPA) (Roberts et al., 2007). For qNPA analysis, cell lysates were thawed at 50C for approximately 30 min, qNPA probes were added, and samples were incubated at 95C for 10 min to begin the detection process by denaturing the target RNA, dissociating the duplexes and secondary structure hybridization. At the conclusion of the hybridization period, S1 nuclease reagent was added to each sample to digest all nonprotected nucleotides at 50C for 60-90 min. […]", "values": [
      {"smiles": "N#CC(CCc1ccc(Cl)cc1)(Cn1cncn1)c1ccccc1", "note": "(stereo not drawn)", "outcome": "inactive"},
      {"smiles": "CC1COC(Cn2cncn2)(c2ccc(Oc3ccc(Cl)cc3)cc2Cl)O1", "note": "(stereo not drawn)", "outcome": "inactive"},
      {"smiles": "CCOc1cc(Oc2ccc(C(F)(F)F)cc2Cl)ccc1[N+](=O)[O-]", "outcome": "inactive"},
      {"smiles": "CCOC(=O)CC(SP(=S)(OC)OC)C(=O)OCC", "note": "(stereo not drawn)", "outcome": "inactive"},
      {"smiles": "CNC(=S)S", "outcome": "inactive"},
      {"smiles": "COc1cnc(OC)n2nc(NS(=O)(=O)c3c(OCC(F)F)cccc3C(F)(F)F)nc12", "outcome": "inactive"},
      {"smiles": "O=C(O)c1nc(Cl)ccc1Cl", "AC50": "1890 nM (active)"},
      {"smiles": "COc1nc(C)nc(NC(=O)NS(=O)(=O)c2ccccc2Cl)n1", "outcome": "inactive"},
      {"smiles": "CCCCC(CC)COC(=O)c1ccccc1C(=O)OCC(CC)CCCC", "note": "(stereo not drawn)", "outcome": "inactive"},
      {"smiles": "CC(C)C1(C)N=C(c2nc3ccccc3cc2C(=O)O)NC1=O", "note": "(stereo not drawn)", "outcome": "inactive"},
      {"smiles": "CCNc1nc(Cl)nc(NC(C)C)n1", "outcome": "inactive"},
      {"smiles": "CCCC1COC(Cn2cncn2)(c2ccc(Cl)cc2Cl)O1", "note": "(stereo not drawn)", "outcome": "inactive"},
      {"smiles": "CCOP(=S)(OCC)SCn1c(=O)oc2cc(Cl)ccc21", "outcome": "inactive"},
      {"smiles": "COP(N)(=O)SC", "note": "(stereo not drawn)", "outcome": "inactive"},
      {"smiles": "COC(=O)C=C(C)OP(=O)(OC)OC", "outcome": "inactive"},
      {"smiles": "C#CCOS(=O)OC1CCCCC1Oc1ccc(C(C)(C)C)cc1", "note": "(stereo not drawn)", "outcome": "inactive"},
      {"smiles": "CCON=C(CC)C1=C(O)CC(c2c(C)cc(C)cc2C)CC1=O", "note": "(stereo not drawn)", "outcome": "inactive"},
      {"smiles": "N#Cc1cc(Br)c(O)c(Br)c1", "outcome": "inactive"},
      {"smiles": "COC(=O)c1ccccc1C(=O)OC", "outcome": "inactive"},
      {"smiles": "CN(C)C(=S)SSC(=S)N(C)C", "outcome": "inactive"},
      {"smiles": "CC(C)(C)c1ccc(CSc2cnn(C(C)(C)C)c(=O)c2Cl)cc1", "outcome": "inactive"},
      {"smiles": "COC(=O)N(OC)c1ccccc1COc1ccn(-c2ccc(Cl)cc2)n1", "outcome": "inactive"},
      {"smiles": "C=CCC1=C(C)C(OC(=O)C2C(C=C(C)C)C2(C)C)CC1=O", "note": "(stereo not drawn)", "outcome": "inactive"},
      {"smiles": "O=C(O)COc1nc(Cl)c(Cl)cc1Cl", "outcome": "inactive"},
      {"smiles": "CCc1nn(C)c(C(=O)NCc2ccc(C(C)(C)C)cc2)c1Cl", "outcome": "inactive"},
      {"smiles": "COc1nc(C)nc(NC(=O)NS(=O)(=O)c2ccccc2CCC(F)(F)F)n1", "outcome": "inactive"},
      {"smiles": "Cc1ccc(-c2c(Cl)nc(C#N)n2S(=O)(=O)N(C)C)cc1", "outcome": "inactive"},
      {"smiles": "COC(=O)C(C)Oc1ccc(Oc2ccc(Cl)cc2Cl)cc1", "note": "(stereo not drawn)", "outcome": "inactive"},
      {"smiles": "CCCN(CCC)c1c([N+](=O)[O-])cc(S(N)(=O)=O)cc1[N+](=O)[O-]", "outcome": "inactive"},
      {"smiles": "O=C(Nc1ccccc1)Nc1ccnc(Cl)c1", "outcome": "inactive"},
      {"smiles": "C=CCC1=C(C)[C@@H](OC(=O)[C@@H]2[C@@H](C=C(C)C)C2(C)C)CC1=O", "outcome": "inactive"},
      {"smiles": "CCCCOC(=O)c1ccccc1C(=O)OCCCC", "outcome": "inactive"},
      {"smiles": "N#Cc1nn(-c2c(Cl)cc(C(F)(F)F)cc2Cl)c(N)c1S(=O)C(F)(F)F", "note": "(stereo not drawn)", "outcome": "inactive"}
    ]}
  ]
}
